# Assay outcomes from PubChem.
# Sampled rows, rich in hits. Any-hit rate of the full collection: about 3.5%.
# TEAD-YAP block = TEAD-YAP interaction inhibition, primary screen, TEAD-YAP interaction inhibitor project, luminescence, HEK-TIYL cells; TEAD-Gal4/YAP UAS-luciferase luminescence; inhibition, % at 9.12 µM; hit rate 1.4% among 640,000; in the data active = inhibition above about 32%;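 also: 0% = median of test compound wells and 100% = reference inhibitor wells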
# GPR151 activ = activators of human GPR151, primary screen, cell-based, PathHunter beta-arrestin, luminescence; G-protein coupled receptor 151 (Homo sapiens), Q8TDV0; PathHunter beta-arrestin GPR151 cells; activation, % at 11.2 µM; hit rate 1% among 650,000; AID 1508602, 2020; in the data active = activation above about 4.9%;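 also: 0% = median of compound wells and 100% = cells with positive control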
# FBW7 act = FBW7 E3 ligase activators, primary screen, biochemical, AlphaScreen, human; F-box/WD repeat-containing protein 7 (Homo sapiens), Q969H0; AlphaScreen FBW7–phospho-cyclin E peptide binding, activator screen; normalized activity (activation), % at 26.1 µM; hit rate 0.13% among 650,000; in the data active = normalized activity above about 1.9%;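 also: purified mutant Fbw7 with reduced substrate affinity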
# MITF primary = MITF inhibitors, primary screen, biochemical, AlphaScreen, human; AlphaScreen MITF homodimerization, bead proximity signal; inhibition, % at 2.6 µM; hit rate 0.91% among 650,000; in the data active = inhibition above about 50%;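 also: 0% = vehicle wells with protein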
# Target sequence (O75030 whole entry, looked up): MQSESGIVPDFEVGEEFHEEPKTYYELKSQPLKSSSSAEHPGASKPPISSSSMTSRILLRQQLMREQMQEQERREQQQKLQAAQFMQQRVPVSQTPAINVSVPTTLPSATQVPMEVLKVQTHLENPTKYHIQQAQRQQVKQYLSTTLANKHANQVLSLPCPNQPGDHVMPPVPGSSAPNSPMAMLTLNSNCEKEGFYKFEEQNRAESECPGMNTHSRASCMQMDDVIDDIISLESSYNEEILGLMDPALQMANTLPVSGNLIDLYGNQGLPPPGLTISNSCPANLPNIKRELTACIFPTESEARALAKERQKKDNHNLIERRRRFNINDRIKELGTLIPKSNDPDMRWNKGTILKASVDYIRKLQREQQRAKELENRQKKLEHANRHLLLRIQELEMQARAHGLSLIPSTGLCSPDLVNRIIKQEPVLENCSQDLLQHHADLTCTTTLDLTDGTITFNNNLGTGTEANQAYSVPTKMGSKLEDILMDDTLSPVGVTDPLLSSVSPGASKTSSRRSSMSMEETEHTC
# Active calls of the source: *; ! = repeats disagree.
SMILES,TEAD-YAP block,GPR151 activ,FBW7 act,MITF primary
CN1CCN(CC(=O)N2c3ccccc3Sc3ccc(C(F)(F)F)cc32)CC1,1.7,2.0,-0.2,-5.9
CN(C)c1ccc(CNC2CCN(Cc3ccccc3)CC2)cc1,8.8,0.3,-0.2,23.9
CCOC(=O)Nc1c(C)cc(C)cc1[N+](=O)[O-],50.0*,-0.1,0.2,8.0
COCC1CCCN(C(=O)CN2Cc3cc(C)ccc3OC(c3ccsc3)C2)C1 (configuration not stated),1.9,1.6,-0.3,-8.3
Cc1ccc(SCCNC(=O)CCl)cc1,42.8*,-0.2,0.0,-0.5
CC(C)n1cc(-c2ccc3cnc(Nc4ccc(-n5cnc(N6CCOCC6)n5)cc4)nc3c2Cl)cn1,5.8,1.7,-0.1,12.4
COc1ccc(C2CC(C(F)(F)F)n3nc(C(=O)Nc4cccc(C(F)(F)F)c4)cc3N2)cc1 (configuration not stated),0.2,0.1,-0.1,-5.9
Cc1ccc(NC(=O)c2ccc(OCC(=O)Nc3ccccc3)cc2)cc1,-15.5,-0.8,0.1,0.4
Cc1nc(C(=O)N2CCCC(c3nc(-c4ccncc4)ncc3-c3ccccc3)C2)cs1 (configuration not stated),53.6*,-0.9,0.2,-16.9
COc1ccc(-n2nc(C(=O)NCCC3=CCCCC3)c3ccccc3c2=O)cc1,-3.7,-1.1,0.1,6.9
CC1=C(C(=O)Nc2ccc(C)cn2)C(c2cccs2)C2=C(CC(C)(C)CC2=O)N1 (configuration not stated),57.7*,-0.3,-0.1,-4.9
CC(=O)N1CCSc2cc(S(=O)(=O)Nc3ccc(C(C)C)cc3)ccc21,-10.2,0.3,-0.3,-10.1
CCS(=O)(=O)N1CCN(Cc2nc(-c3ccc(Cl)cc3)cs2)CC1,32.9*,0.4,0.2,-2.6
c1ccc(CN2CCN(c3ncccn3)CC2)nc1,-1.6,-2.6,0.8,13.7
OCCCNc1ncnc2sccc12,5.5,2.8,0.0,-3.6
CCOc1ccc(C(=O)NCC(=O)OCC(=O)c2c(C)[nH]c3ccccc23)cc1,6.8,2.0,2.1*,-0.1
COc1cc(Nc2ncc(C)c(NCc3cccc(C(F)(F)F)c3)n2)cc(OC)c1OC,53.5*,1.5,-0.1,-5.4
Cc1cc(Nc2ccc3c(c2)OCCO3)nc(-n2nc(C)cc2C)n1,87.5*,-1.5,-0.3,5.2
CN(C)c1ccc(/C=C2\N=C(c3ccccc3F)N(c3ccc(O)cc3)C2=O)cc1,59.5*,0.3,0.1,10.1
CC(=O)CC1(O)C(=O)Nc2ccc(C)cc21 (configuration not stated),7.5,4.0,0.1,9.8
O=C(NCCc1ccc(O)cc1)c1ccc2nc(Nc3ccc(-n4ccnc4)cc3)sc2c1,3.1,1.6,0.1,2.3
Nc1ccc(C(=O)Nc2ccc(N)cc2N)cc1,9.2,3.9,-0.4,3.7
CC1=C(C(=O)Nc2ccc(C)cc2)C(c2ccc(Cl)cc2)NC(=O)N1 (configuration not stated),-3.3,-0.1,0.7,5.8
CC(=O)N1CCc2c(sc(NC(=O)c3ccc(Br)cc3)c2C#N)C1,41.3*,2.6,0.5,-1.8
CN(C)CCN1C(=O)CC(CC(=O)N2CCCC2)(c2cccc(F)c2)C1=O (configuration not stated),-2.0,0.9,0.0,3.8
SMILES,TEAD-YAP block,GPR151 activ,FBW7 act,MITF primary
O=Cc1ccccc1OCC(=O)Nc1ccccc1,32.5*,-3.1,1.0,14.8
COc1ccc(CNCc2ccccc2Cl)cc1OC,-8.0,-0.9,0.0,28.2
COc1ccc(S(=O)(=O)Oc2cc(C=O)ccc2OC)cc1,50.3*,0.2,0.2,9.1
Cc1ccc(-n2cc(/C=C3/C(=O)NC(=O)N(CCc4ccccc4)C3=O)cn2)cc1,-12.4,1.4,-0.1,2.2
O=C(O)c1cccc2c1NC(c1cccc(Br)c1)C1CC=CC21 (configuration not stated),8.2,1.2,0.0,23.7
Cc1cc(-c2cnc(N3CCCC3)nc2C2CCCN(C(=O)c3ccco3)C2)on1 (configuration not stated),51.0*,-0.2,-0.1,0.4
O=C(CCc1nnc(Cc2c[nH]c3ccccc23)o1)NCCn1ccc2ccccc21,-0.1,-0.1,2.3*,11.7
N#CC1=C(SCC(=O)Nc2ccccc2)NC(=O)CC1c1ccccc1 (configuration not stated),32.2*,-1.0,0.0,-14.1
CS(=O)(=O)N1CCN(Cc2ccccc2[N+](=O)[O-])CC1,13.1,0.9,0.6,10.7
O=C(CSc1ccccc1)Nc1cc(Cl)ccc1O,7.3,-2.2,-0.1,-7.4
Cc1ccc2[nH]c3c(c2c1)CCCC3NCc1ccc(Cl)cc1 (configuration not stated),43.2*,1.0,-0.1,10.8
CC(=O)Nc1ccccc1NS(=O)(=O)c1ccc2ccccc2c1,52.8*,1.0,0.8,9.0
Cc1cc(NC(=O)c2ccccc2)ccc1O,73.2*,-5.4,0.0,4.4
O=C(Nc1cccc(-c2cn3cccnc3n2)c1)c1cc2ccccc2oc1=O,-8.7,0.0,0.2,13.0
Cc1cc(Nc2ccc(Cl)cc2)nc(-n2nc(C)cc2C)n1,46.8*,0.8,0.4,4.4
O=C(Nc1nnc(SCc2ccccc2F)s1)C1CC(=O)N(c2ccccc2)C1 (configuration not stated),-4.7,0.6,0.1,-7.4
CCN(CC)C(=O)c1cn(CCC#N)nc1-c1ccc(F)cc1,-4.3,-1.2,2.1*,10.3
O=C(Nc1nc2ccc(NC(=O)C34CC5CC(CC(C5)C3)C4)cc2s1)C1CCCCC1,52.7*,-1.6,0.3,20.9
O=C(NC1CCCCCC1)/C(=C/c1ccco1)n1nnnc1-c1ccccc1,34.5*,0.7,0.3,7.3
Cc1cccc(NC(=S)N2CCC(N(C)CCN3CCOCC3)CC2)c1,3.9,-0.8,-0.1,1.4
COc1ccc(S(=O)(=O)Oc2c(OC)cc(C=O)cc2OC)cc1,39.2*,0.4,-0.1,-1.2
O=C1COc2ccc(C(=O)O)cc2N1,7.2,-0.5,0.0,9.3
Cc1cccc(NC(=O)Cc2ccc3c(c2)OCO3)n1,-30.4,-0.3,1.5,-3.4
Cc1ccc(N2C(=O)c3cccc4c(N)ccc(c34)C2=O)c2cccnc12,62.5*,0.9,0.2,7.3
O=C(N/N=C\c1ccc([N+](=O)[O-])o1)c1ccccc1-n1cccc1,48.5*,2.8,-0.2,12.3
SMILES,TEAD-YAP block,GPR151 activ,FBW7 act,MITF primary
Cc1ccccc1CN1C(=O)CSc2ccc(C(=O)N3CCOCC3)cc21,-6.2,1.0,0.1,0.2
COc1ccccc1NC(=O)c1ccc(SCC(=O)N2CCC3(CC2)OCCO3)c([N+](=O)[O-])c1,38.0*,1.0,0.0,-1.4
Cc1cc(NCc2cccc(C(F)(F)F)c2)nc(Nc2ccc(-n3ccnc3)cc2)n1,50.2*,1.3,-0.1,0.1
CCC(C)Nc1ncnc2c1cnn2-c1ccc(Cl)cc1 (configuration not stated),37.0*,-0.8,-0.1,-2.4
COc1ccc(/C=C/C2=NN(c3ccccc3)C(c3ccc(OC)cc3OC)C2)c(OC)c1 (configuration not stated),1.8,0.8,2.7*,-55.0
CCCCN1C(=O)c2cccc3c(N4CCCC4)ccc(c23)C1=O,-14.9,1.1,0.5,-6.8
CCOc1cc(/C=C2/SC(=S)N(CCCC(=O)O)C2=O)ccc1O,73.4*,-2.1,0.5,22.9
